We go through 39 compounds from PubChem BioAssay (NCI).

“And” between values parts separate entries of the source, which are not always exact repeats. Equal entries are not always repeated. The panel holds about 79,000 compounds, 15% with a hit somewhere; the sample as a whole holds those more often. The source made the active and inactive calls. Rule as the data show it: active = growth inhibition above about 70%; inactive = the rest.

One assay in a line: NCI Yeast Anticancer Drug Screen. Data for the rad50 strain (AID 155).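 Also: 0% = growth of vehicle-only cultures of the same strain.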 As to conditions: S. cerevisiae rad50 strain growth inhibition; at 33.0 µM; active compounds read high. The procedure, abridged: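 DNA repair mutant yeast, compound exposure, growth read-out; inhibition is taken relative to vehicle.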
Take `CS(=O)(=O)SCc1ccc([N+](=O)[O-])cc1`: the growth inhibition is 99% (active).
Same read-out and setting: the value for `Cc1csc(=S)n1OC(=O)NC1CCCCC1` was 98% (active); that for `CCOc1ccc(NC(=O)C2=C(C)NC(C)=C(C(=O)Nc3ccc(OCC)cc3)C2c2cccc([N+](=O)[O-])c2)cc1` was 39% (inactive); that for `CC(C)(C)N=C(NO)c1ccccc1` was 14% (inactive).
Same read-out and setting: the value for `CCCCC/C(=C(\C#N)C(=O)OCC)c1ccccc1` was 7% (inactive).
Still for that read-out and setting: with `O=C(NCCCl)Sc1ccc(Cl)cc1` the figure was 55% (inactive); with `O=C1Nc2ccc(Br)cc2C1=Nc1ccc2c(c1)OCO2`, -27% (inactive); with `CCC(C)OC(=O)Nc1ccc(C)c(NC(=O)OC(C)CC)c1` (stereo not drawn), 9% (inactive).
Regarding `O=C(O)c1cc2ccc(Cl)cc2c(O)c1C1=CCCCC1`, the growth inhibition is 36% (inactive).
On to `CN(C)Cc1cc(N=Nc2ccc(Cl)cc2)ccc1OC(=O)c1ccccc1`, for which the growth inhibition is 5% (inactive).
As for `CN1CCN(C(=O)/C=C/C(=O)c2ccccc2)CC1`, the growth inhibition is 69% (inactive).
In the case of `CCCC/C=C/C(C)(C(=O)OCC)C(=O)OCC`, the growth inhibition is 0% (inactive).
Regarding `Cc1nc(-c2cc3cc([N+](=O)[O-])ccc3oc2=O)cs1`, the growth inhibition is 42% (inactive).
For `Cc1nc2ccccc2nc1NNc1ccccc1`, the growth inhibition is 46% (inactive).
Still for that read-out and setting: with `CN(C)[C@@H]1C(=O)C(C(N)=O)=C(O)[C@@]2(O)C(=O)C3=C(O)c4c(O)cccc4C[C@H]3C[C@@H]12` the figure was 95% (active); with `COc1ccc(NC(=O)CC2SC(=Nc3ccccc3C)NC2=O)c([N+](=O)[O-])c1` (stereo not drawn), 18% (inactive).
Still for that read-out and setting: with `COc1cc(O)c2c(c1O)C(=O)c1cc(C)ncc1C2=O` the figure was 57% (inactive); with `CSc1nnc(SC)nn1`, 45% (inactive).
Regarding `COc1cc(/C=C2\CCC/C(=C\c3ccc(O)c(OC)c3)C2=O)ccc1O`, the growth inhibition is -7% (inactive).
Same read-out and setting: with `CN(C)CCNC(=O)c1cccc2cc([N+](=O)[O-])ccc12` the figure was 93% (active); with `CCC(C)(C)c1ccc(Oc2cccc(C(=O)O)c2)cc1`, 55% (inactive); with `CCCCCCSc1ncnc2[nH]ncc12`, 4% (inactive).
On to `CC(=O)Nc1ccc(/C=C/[N+](=O)[O-])cc1`, for which the growth inhibition is 91% (active).
For `CCOC(=O)c1[nH]n(-c2ccccc2)c(=O)c1C=NC(=S)C(N)=S`, the growth inhibition was 90% (active).
Turning to `CCCC(O)C1CC(C(C)C)CCC1C` (stereo not drawn), the growth inhibition was 6% (inactive).
Same read-out and setting: the value for `O=[n+]1c2ccccc2n([O-])c2cc(Br)ccc21` was 99% (active).
Same read-out and setting: with `CN(C)CCNC(=O)c1cccc2c1Oc1c(cccc1[N+](=O)[O-])O2` the figure was 76% (active).
Take `Nc1ncc(-c2ccc(Br)cc2)s1`: the growth inhibition is 91% (active).
As for `Cc1cc2cc3cc(C)c(N)cc3nc2cc1N`, the growth inhibition was 86% (active).
Consider `CC12C(=O)OC(=O)C(c3ccccc31)c1ccccc12`, for which the growth inhibition is -16% (inactive).
Same read-out and setting: with `c1ccc2c(OCC3CO3)cccc2c1` (stereo not drawn) the figure was 89% (active).
On to `CCOC(=N)c1ccc(O)c(OC)c1`, for which the growth inhibition is -1% (inactive).
Turning to `Nc1cc(N)c(N=Nc2cccc3c(S(=O)(=O)O)cccc23)cc1N=Nc1cc([N+](=O)[O-])ccc1O`, the growth inhibition was 6% (inactive).
On the same count and under the same terms, the value for `COC(=O)Oc1cc(Cl)c(Cl)cc1Cl` was 2% (inactive); that for `O=C(O)C1CC(c2ccccc2)=NN1c1ccccc1` (stereo not drawn) was 33% (inactive); that for `COc1cc([C@@H]2c3cc4c(cc3[C@@H](Nc3ccc(NC(=O)c5cc([N+](=O)[O-])cn5C)cc3)[C@H]3COC(=O)[C@H]23)OCO4)cc(OC)c1O` was 92% (active).
For the compound `O=C(O)c1ccccc1/C=N/N=C1c2ccccc2-c2ccccc21`, the growth inhibition was 0% (inactive).
`O=C1CC(=O)c2ccccc21`: the growth inhibition is 14% (inactive).
On the same count and under the same terms, the value for `Nc1ncnc2c1ncn2C1OC(CO)CC1O` (stereo not drawn) was 76% (active).

Still in this assay, the particulars now being: S. cerevisiae rad50 strain growth inhibition; at 50.0 µM (retest, dose inferred, filed as 5.0); active compounds read high.
Consider `CS(=O)(=O)SCc1ccc([N+](=O)[O-])cc1`, for which the growth inhibition was 93% (active).
The same measure, in the same setting: with `Cc1csc(=S)n1OC(=O)NC1CCCCC1` the figure was 98% (active); with `CCOc1ccc(NC(=O)C2=C(C)NC(C)=C(C(=O)Nc3ccc(OCC)cc3)C2c2cccc([N+](=O)[O-])c2)cc1`, 84% (active).
On the same count and under the same terms, with `CC(C)(C)N=C(NO)c1ccccc1` the figure was 41% (inactive); with `CCCCC/C(=C(\C#N)C(=O)OCC)c1ccccc1`, -4% (inactive).
The same measure, in the same setting: the value for `O=C(NCCCl)Sc1ccc(Cl)cc1` was 85% (active); that for `O=C1Nc2ccc(Br)cc2C1=Nc1ccc2c(c1)OCO2` was 60% (inactive); that for `CCC(C)OC(=O)Nc1ccc(C)c(NC(=O)OC(C)CC)c1` (stereo not drawn) was 76% (active).
For `O=C(O)c1cc2ccc(Cl)cc2c(O)c1C1=CCCCC1`, the growth inhibition is 58% (inactive).
Still for that read-out and setting: with `CN(C)Cc1cc(N=Nc2ccc(Cl)cc2)ccc1OC(=O)c1ccccc1` the figure was 10% (inactive).
As to `CN1CCN(C(=O)/C=C/C(=O)c2ccccc2)CC1`, the growth inhibition is -3% (inactive).
Still for that read-out and setting: the value for `CCCC/C=C/C(C)(C(=O)OCC)C(=O)OCC` was 8% (inactive).
The same measure, in the same setting: the value for `Cc1nc(-c2cc3cc([N+](=O)[O-])ccc3oc2=O)cs1` was 84% (active); that for `Cc1nc2ccccc2nc1NNc1ccccc1` was 34% (inactive).
Regarding `CN(C)[C@@H]1C(=O)C(C(N)=O)=C(O)[C@@]2(O)C(=O)C3=C(O)c4c(O)cccc4C[C@H]3C[C@@H]12`, the growth inhibition is 99% (active).
Still for that read-out and setting: with `COc1ccc(NC(=O)CC2SC(=Nc3ccccc3C)NC2=O)c([N+](=O)[O-])c1` (stereo not drawn) the figure was 69% (inactive).
The same measure, in the same setting: the value for `COc1cc(O)c2c(c1O)C(=O)c1cc(C)ncc1C2=O` was 48% (inactive); that for `CSc1nnc(SC)nn1` was 98% (active).
The same measure, in the same setting: the value for `COc1cc(/C=C2\CCC/C(=C\c3ccc(O)c(OC)c3)C2=O)ccc1O` was 12% (inactive); that for `CN(C)CCNC(=O)c1cccc2cc([N+](=O)[O-])ccc12` was 92% (active); that for `CCC(C)(C)c1ccc(Oc2cccc(C(=O)O)c2)cc1` was 44% (inactive).
On to `CCCCCCSc1ncnc2[nH]ncc12`, for which the growth inhibition was 5% (inactive).
The same measure, in the same setting: the value for `CC(=O)Nc1ccc(/C=C/[N+](=O)[O-])cc1` was 94% (active).
Same read-out and setting: with `CCOC(=O)c1[nH]n(-c2ccccc2)c(=O)c1C=NC(=S)C(N)=S` the figure was 19% (inactive); with `CCCC(O)C1CC(C(C)C)CCC1C` (stereo not drawn), 5% (inactive); with `O=[n+]1c2ccccc2n([O-])c2cc(Br)ccc21`, 98% (active).
Consider `CN(C)CCNC(=O)c1cccc2c1Oc1c(cccc1[N+](=O)[O-])O2`, for which the growth inhibition was 72% (active).
As for `Nc1ncc(-c2ccc(Br)cc2)s1`, the growth inhibition was 51% (inactive).
The same measure, in the same setting: with `Cc1cc2cc3cc(C)c(N)cc3nc2cc1N` the figure was 99% (active); with `CC12C(=O)OC(=O)C(c3ccccc31)c1ccccc12`, 21% (inactive); with `c1ccc2c(OCC3CO3)cccc2c1` (stereo not drawn), 94% (active).
On to `CCOC(=N)c1ccc(O)c(OC)c1`, for which the growth inhibition was -4% (inactive).
Same read-out and setting: with `Nc1cc(N)c(N=Nc2cccc3c(S(=O)(=O)O)cccc23)cc1N=Nc1cc([N+](=O)[O-])ccc1O` the figure was 61% (inactive); with `COC(=O)Oc1cc(Cl)c(Cl)cc1Cl`, -5% (inactive).
`O=C(O)C1CC(c2ccccc2)=NN1c1ccccc1` (stereo not drawn): the growth inhibition was 84% (active).
As for `COc1cc([C@@H]2c3cc4c(cc3[C@@H](Nc3ccc(NC(=O)c5cc([N+](=O)[O-])cn5C)cc3)[C@H]3COC(=O)[C@H]23)OCO4)cc(OC)c1O`, the growth inhibition was 95% (active) and 97% (active).
With `O=C(O)c1ccccc1/C=N/N=C1c2ccccc2-c2ccccc21`, the growth inhibition is 45% (inactive).
For the compound `O=C1CC(=O)c2ccccc21`, the growth inhibition is 69% (inactive).
On to `Nc1ncnc2c1ncn2C1OC(CO)CC1O` (stereo not drawn), for which the growth inhibition is 90% (active).
